Screens deposited in PubChem BioAssay by several laboratories.
NOD2-RIPK2 inh: inhibitors of human NOD2-RIPK2 interaction. O43353. CHO BLA complementation NOD2-RIPK2, CCF4 ratio. inhibition, % at 4.98 µM. 360,000 tested, 0.38% active. AID 624267; in the data active = inhibition above about 21%;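 note: 0% = vehicle only and 100% = reference blocker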
TMEM16A act: activators or potentiators of mouse TMEM16A chloride channel; 340,000 tested, 0.3% active; Q8BHY3; B-score at 10 µM; HEK293 TMEM16A/YFP-H148Q/I152L, iodide quench fluorescence; hits give low values; AID 623877;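 active = fluorescence-ratio B-score plate-corrected deviation score at least 3 library SD below zero, with starting fluorescence score within 5 deviations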;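 note: channel opened by trigger with iodide after compound preincubation; score built on the fluorescence ratio of max minus min over baseline; more negative score means more quench and so TMEM16A activation or potentiation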
Target sequence (Q8BHY3 whole entry, looked up): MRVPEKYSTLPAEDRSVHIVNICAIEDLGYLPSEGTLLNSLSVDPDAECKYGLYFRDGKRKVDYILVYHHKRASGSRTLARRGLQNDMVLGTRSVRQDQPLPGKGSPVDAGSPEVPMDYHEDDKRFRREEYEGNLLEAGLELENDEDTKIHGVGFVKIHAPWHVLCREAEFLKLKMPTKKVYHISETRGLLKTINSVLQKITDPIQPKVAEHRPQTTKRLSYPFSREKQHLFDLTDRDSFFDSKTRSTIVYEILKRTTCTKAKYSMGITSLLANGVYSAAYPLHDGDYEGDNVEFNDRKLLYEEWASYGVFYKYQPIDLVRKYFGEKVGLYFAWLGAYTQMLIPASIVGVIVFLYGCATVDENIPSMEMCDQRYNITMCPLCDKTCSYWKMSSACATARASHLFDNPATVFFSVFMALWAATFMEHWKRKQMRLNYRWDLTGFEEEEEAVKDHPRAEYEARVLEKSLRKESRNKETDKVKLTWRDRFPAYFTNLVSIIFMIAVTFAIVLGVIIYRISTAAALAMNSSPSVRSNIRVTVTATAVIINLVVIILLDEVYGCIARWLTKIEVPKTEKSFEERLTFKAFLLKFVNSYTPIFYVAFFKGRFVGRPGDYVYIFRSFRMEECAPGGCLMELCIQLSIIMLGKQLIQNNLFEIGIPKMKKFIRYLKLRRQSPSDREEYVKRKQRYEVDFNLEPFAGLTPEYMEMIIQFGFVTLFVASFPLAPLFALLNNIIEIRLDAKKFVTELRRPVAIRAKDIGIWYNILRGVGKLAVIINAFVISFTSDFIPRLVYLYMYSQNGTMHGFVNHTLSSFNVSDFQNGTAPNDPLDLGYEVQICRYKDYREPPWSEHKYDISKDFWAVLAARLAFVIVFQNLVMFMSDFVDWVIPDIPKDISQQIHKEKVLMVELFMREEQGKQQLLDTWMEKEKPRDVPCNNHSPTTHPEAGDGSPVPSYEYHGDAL
TMEM16A inh: blocks the mouse calcium-activated chloride channel TMEM16A. Q8BHY3. HEK293 TMEM16A/YFP iodide influx fluorescence, ionomycin. normalized B-score (activity score, 25-100; higher = stronger inhibition) at 10 µM. 310,000 tested, 1.2% active. AID 588511;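 active = ratio plate-corrected score three or more library SD toward inhibition, starting fluorescence score within five deviations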;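 note: score derived from kinetic fluorescence span divided by baseline fluorescence per well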
HTR2A ag: mouse HTR2A agonism via beta-arrestin recruitment; CHO-K1 mHTR2A beta-arrestin complementation, luminescence; percent of 30 µM serotonin response; activation, % at 7.6 µM; 360,000 tested, 0.66% active;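 active = activation above a run cutoff, the mean activation of all tested compounds plus 3 SD, cut at about 14% in these data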;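 note: 0% = plate median of compound wells and 100% = 30 µM serotonin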
TLR4 MyD88 comp: TLR4-MyD88 interaction inhibition in cells; O00206+Q99836; HeLa CL3-4 TLR4/MyD88 BLA complementation, FRET ratio; inhibition, % at 8.4 µM; 200,000 tested, 0.18% active; in the data active = inhibition above about 25%;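 note: 0% = vehicle and 100% = reference inhibitor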
TLR9-MyD88 block: TLR9-MyD88 interaction inhibition | CHO BLA complementation TLR9-MyD88, CCF4 FRET ratio | inhibition, % at 4.98 µM | 340,000 tested, 0.21% active;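 active = inhibition above the mean over all tested compounds plus 3 SD, cut at about 21% in these data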;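 note: 0% = DMSO only wells and 100% = clavulanate BLA inhibitor control wells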
TMEM16A reconf: re-confirmation of mouse TMEM16A chloride channel inhibitors; shares compounds with TMEM16A inh; HEK293 TMEM16A/YFP-H148Q, iodide quench fluorescence; ionomycin added to raise cell calcium; inhibition, % at 10 µM; 2,300 tested, 39% active; AID 652189;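 active = mean duplicate percent inhibition, scaled so buffer wells are 0 and the reference blocker 100, over three buffer SD above buffer mean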
TMEM16A Ca cntr: calcium mobilization counter-screen hit for TMEM16A inhibitor series. shares compounds with TMEM16A inh. TMEM16A/YFP HEK293, Fluo4 calcium mobilization. calcium response (% of ionomycin), % at 10 µM. 2,300 tested, 2% active. AID 652231;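 active = duplicate-averaged calcium signal over 20% of the ionomycin maximum, relative to buffer baseline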;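 note: each well's signal is peak minus trough fluorescence divided by its pre-addition baseline; 0% = buffer wells and 100% = ionomycin wells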
Parental YFP cnt: counter-screen for TMEM16A inhibitors: effect in parental YFP-HEK293 cells; iodide YFP quench, ionomycin; shares compounds with TMEM16A inh; YFP ratio F(max-min)/F0 at 10 µM; 2,300 tested, under 10 active;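 active = yellow fluorescent protein signal ratio exceeding the buffer control mean by over 5 SD of those controls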;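 note: ratio is mean of duplicate wells from kinetic YFP trace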
ClC-1 inh: blocks the rat ClC-1 voltage-dependent chloride channel. shares compounds with TMEM16A inh. CHO ClC-1-YFP, iodide influx fluorescence quench; iodide control reads 0, buffer control 100. ratio percent, % at 10 µM. 2,300 tested, under 10 active;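 active = duplicate-mean ratio percent above the mean of iodide-only control wells, which defines zero, plus 5 of their SD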;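 note: higher percent means stronger block of ClC-1 iodide influx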
Starred values were filed as active, the others as inactive; i = inactive; / = not tested or not shown. In the library only some 2.4% were active in any assay of this set; here they are far more common.

SMILES	NOD2-RIPK2 inh	TMEM16A act	TMEM16A inh	HTR2A ag	TLR4 MyD88 comp	TLR9-MyD88 block	TMEM16A reconf	TMEM16A Ca cntr	Parental YFP cnt	ClC-1 inh
Cc1cccc(Nc2nnc(SCC(=O)NCc3cccs3)s2)c1	-6.6	i	i	6.3	-1.4	-2.3	/	/	/	/
Cc1onc(-c2ccccc2)c1C(=O)NNC(=S)NC(=O)/C=C/c1ccccc1	2.0	i	i	-2.4	3.4	-0.8	/	/	/	/
COCCCNc1nc2ccccc2nc1NS(=O)(=O)c1cc(Cl)ccc1Cl	-1.4	i	25*	-5.3	/	-12.4	16.5%*	i	-0.862	-12.0
CC(Sc1ncccn1)C(=O)NC1CCCC1 (configuration not stated)	-10.0	i	/	-8.2	/	-6.5	/	/	/	/
CC(=O)Nc1ccc(S(=O)(=O)Nc2cccc(-c3nc4ccccc4o3)c2)cc1	-8.3	i	100*	3.5	2.9	-4.9	i	i	-0.963	-11.0
Nc1nc2ncccn2c1-c1ccc(F)cc1	16.6	/	/	8.1	/	/	/	/	/	/
CC(=O)N1C(=O)C(=C2C=C(C)OC(C)=C2)c2ccccc21	8.6	i	i	-3.1	-5.1	-0.1	27.5%*	i	-0.847	0.5
CS(=O)(=O)Nc1nc2n(n1)C(c1ccc(F)cc1)CC(c1ccccc1)N2 (configuration not stated)	-8.4	i	i	2.7	/	5.2	/	/	/	/
COc1ccc(-c2csc(NC(=O)CSc3nc(C)cs3)n2)cc1	2.9	i	i	-0.7	-4.3	-2.9	/	/	/	/
Cc1cccc(C(=O)OCC(=O)Nc2ccc(N3CCCCC3)cc2)c1O	-6.0	i	i	-2.5	-6.6	7.9	i	i	-1.21	-16.5
COc1ccc(CCC(=O)N2CCN(C3CCCCC3)CC2)cc1	1.8	i	i	-1.2	-12.3	-0.5	/	/	/	/
O=C(COC(=O)c1ccccc1OC(F)F)Nc1ccc(N2CCCCC2)cc1	0.5	i	/	0.4	/	-12.3	/	/	/	/
O=C(Nc1ccc(F)cc1)c1ccccc1NS(=O)(=O)N1CCCC1	-0.1	i	25*	-4.7	3.6	8.1	27.5%*	i	-1.19	-6.0
CCCCn1c(SCC(N)=O)nnc1-c1ccco1	3.5	i	i	1.6	-9.7	-3.2	/	/	/	/
COc1ccccc1-c1ccc2c(c1)C(C)(Cc1cc(Cl)ccc1C(F)(F)F)C(=O)N2 (configuration not stated)	-1.7	/	/	0.5	/	/	/	/	/	/
CC1(C)C(CO)=CC(=O)C2=C1SCC(=O)N2	-3.2	i	100*	1.9	-0.8	2.9	i	i	-1.08	1.5
O=C(c1cc(COc2c(F)cccc2F)on1)N1CCC(c2ccncc2)CC1	-7.7	i	25*	-3.4	15.4	-5.6	i	i	-1.2	-22.5
Nn1c(-c2cccs2)nc2sc3c(c2c1=O)CCCC3	12.3	i	25*	-1.9	-0.8	-0.5	29.5%*	i	-0.993	-17.5
CC(C)(C)C(=O)Nc1cc(S(=O)(=O)Nc2ccc(Cl)cc2)ccc1Cl	-7.2	i	25*	-1.8	0.8	4.7	36.5%*	i	-1.37	-7.5
CCn1c(=O)c([N+](=O)[O-])c(N2CCSCC2)c2ccccc21	-20.1	i	25*	0.7	/	-6.0	i	i	-0.849	-7.5
O=C(CCOc1ccccc1)N1CCN(c2ccc(O)cc2)CC1	-9.5	i	i	-5.7	/	6.6	/	/	/	/
Cc1cccc(C)c1NC(=S)Nc1ccc(Cl)c(Cl)c1	1.0	i	i	-3.4	-15.6	-2.0	/	/	/	/
O=C(O)CCCN1C(=O)/C(=C\c2ccc(-c3nc4ccccc4s3)o2)SC1=S	5.5	i	25*	-0.9	/	11.7	24.0%*	i	-1.07	-9.5
COc1ccc(C2C3=C(Nc4ncnn42)c2ccccc2CCC3)cc1 (configuration not stated)	-10.9	i	i	-2.4	3.2	-0.9	/	/	/	/
COc1ccc(C2CC(=O)c3cnc(N4CCN(Cc5ccccc5)CC4)nc3C2)cc1 (configuration not stated)	-7.2	i	25*	-2.4	-2.6	1.0	i	i	-1.15	-5.0
SMILES	NOD2-RIPK2 inh	TMEM16A act	TMEM16A inh	HTR2A ag	TLR4 MyD88 comp	TLR9-MyD88 block	TMEM16A reconf	TMEM16A Ca cntr	Parental YFP cnt	ClC-1 inh
C=CCNCc1cccn1-c1sc2c(c1C#N)CCCC2	-9.7	i	25*	-0.4	1.4	-0.9	i	i	-0.763	-5.0
COc1ccc(CSc2ccc(S(=O)(=O)N3CCCC3)cn2)cc1F	-17.1	/	/	-5.3	/	3.4	/	/	/	/
O=C(Cn1nc(-c2ccccc2)nc1-c1ccccc1)OC1CCCCC1	-6.2	i	100*	5.4	8.7	0.0	i	i	-1.02	-9.5
c1cn2c(NC3CCCCC3)c(-c3ccc(SC4CCCCC4)cc3)nc2cn1	2.7	i	i	-2.6	/	0.9	/	/	/	/
S=C(Nc1ccc(N2CCOCC2)cc1)Nc1ccc2nc(-c3ccco3)c(-c3ccco3)nc2c1	4.8	i	i	13.4	-4.7	5.7	i	i	-1.07	-38.0
Cc1ccc(-n2c(C)cc(C(=O)CSc3nncs3)c2C)cc1	-10.2	i	100*	3.4	-5.0	-11.6	50.5%*	i	-0.897	-18.0
Cc1oc2c(c1C(=O)c1ccc(Cl)cc1)C(=O)C(=O)c1ccccc1-2	0.1	i	/	2.7	9.0	4.0	/	/	/	/
COc1nc(-c2ccncc2)nc2ccccc12	-1.0	i	i	1.0	-9.7	-7.1	/	/	/	/
COc1ccc(-c2csc(NC(=O)CSc3nc(SC)ns3)n2)cc1	-10.0	i	100*	-3.1	-2.3	-5.3	21.0%*	i	-1.01	-6.0
COc1ccc(S(=O)(=O)N2CCCCCC2)cc1NC(=O)c1ccccc1	0.6	i	i	-0.5	/	-11.6	/	/	/	/
